Screening data deposited in PubChem by ICCB-Longwood Screening Facility, Harvard Medical School.
HCMV NEC inh – cytomegalovirus nuclear egress complex inhibition | inhibition, % (concentration not given with the values) | AID 1918969 | HTRF UL50-UL53 interaction, normalized percent inhibition | 0.15% of 190,000 active; in the data active means inhibition above about 27%, passing the limit was not always enough
Sa growth inh – blocks Staphylococcus aureus growth | S. aureus RN4220 growth, OD600, 20 h, 42 °C; stronger effect = lower value | 0.53% of 170,000 active | relative growth, % (concentration not given with the values);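 active means relative growth at most 50% at the other temperature and 20+ points below 30 °C, or under 10% at both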
S aureus helic – S. aureus DNA helicase inhibition | AID 485395 | purified S. aureus helicase, fluorescence unwinding assay | 0.05% of 120,000 active | inhibition, % (no concentration beside the values); in the data active means inhibition above about 25%, passing the limit was not always enough;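 further: 0% = mean of negative control wells and 100% = mean of positive control wells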
Active calls of the source: *; . = no result given. This is one part of a sample in which hits are shown more often than they occur.

SMILES	HCMV NEC inh	Sa growth inh	S aureus helic
CCN(c1ccccc1)C1(O)C(=O)c2ccccc2C1=O	.	101	4
CSc1nc(NCc2ccccc2)c(C#N)c(-c2ccccc2)n1	22	115	-21
Cc1cc(C)nc(NS(=O)(=O)c2ccc(NS(=O)(=O)CC34CCC(CC3=O)C4(C)C)cc2)n1 (stereo unspecified)	8	111	-13
COc1ccc(CN2C(=O)NC(=O)/C(=C\c3cc(OC)ccc3OC)C2=O)cc1	83*	.	.
N/C(=N\O)c1cccc(C(=O)O)c1	-12	105	9
O=S(=O)(c1cc(Cl)ccc1Cl)N1CCCC1	1	49*	1
Oc1c(Cl)cc(Cl)cc1Sc1cc(Cl)cc(Cl)c1O	42	-0.6*	.
CCCCn1cnc2cc(NCc3cc(OC)c(OC)c(OC)c3)ccc21	-2	99	19
Cc1cc(-c2c(C(=O)NN3CCOCC3)c(C)nn2-c2ccccc2)no1	-25	106	-20
CCN(CC)CCCNCc1ccc2c(c1)n(C)c(=O)n2C	-6	.	.
CC1(C)SC2C(NC(=O)Cc3ccccc3)C(=O)N2C1C(=O)O (stereo unspecified)	-17	.	.
N#Cc1nccnc1S(=O)(=O)c1cccs1	-46	-0.7*	.
FC(F)(F)c1c[nH]c(=S)c(C(F)(F)F)c1	-16	7.9*	.
Cc1ccc(C)c([C@H]2[C@H](C(=O)c3ccccc3)N3c4ccccc4C=CC3C2(C#N)C#N)c1 (stereo partly specified)	-37	56	-6
CNc1nc2ccccc2[nH]1	0	108	-26
COC1C=CO[C@@]2(C)Oc3c(C)c(O)c4c(O)c(c(C=NN5CCN(C)CC5)c(O)c4c3C2=O)NC(=O)C(C)=CC=CC(C)C(O)C(C)C(O)C(C)C(OC(C)=O)C1C (stereo partly specified)	-103	.	.
CCOC(=O)c1ccc(N2C(=O)NC(C(F)(F)F)(C(F)(F)F)C3=C2CC(C)(C)CC3=O)cc1	.	96	12
Cc1cccn2c(=O)c(/C=C3\SC(=S)N(C(C)C)C3=O)c(N3CC(C)OC(C)C3)nc12 (stereo unspecified)	-15	90	-97
COC(=O)C1CCN(C(=O)Cn2c(=O)cnc3ccccc32)CC1	-50	86	-11
CCS(=O)(=O)c1ccc(-c2cccc(NC(=O)C3CC3)c2)nn1	-32	101	9
Cc1ccc2nc(NC(=O)c3ccc(S(=O)(=O)N4CCc5ccccc54)cc3)sc2c1	-26	.	.
Cc1c(C(=O)NCc2ccccc2)oc2c1-c1[nH]ncc1CC2	-8	102	.
COc1ccc(CCN2COc3c(cc(Cl)c4cccnc34)C2)cc1OC	-27	.	14
Cc1ccc2oc(=O)c3cc(C(=O)NCCCN4CCN(C)CC4)sc3c2c1	-68	107	-6
Cc1c(Cl)sn(-c2ccc(Cl)cc2)c1=O	-25	-1.2*	11
SMILES	HCMV NEC inh	Sa growth inh	S aureus helic
CCOC(=O)C1=C(O)c2ccccc2C1=O	.	122	4
CCCCc1ccc(Nc2cc(C)nc(-n3nc(C)cc3C)n2)cc1	.	22	.
NC(=O)Cn1cc(F)c(=O)[nH]c1=O	4	90	15
Cc1cc(=O)[nH]c(Nc2ccc(C)c(C)c2)n1	6	.	.
c1ccc(-n2nnnc2Oc2cccc3cccnc23)cc1	.	-0.3*	6
Cc1ccc(CNc2ccc3c(c2)ncn3C2CCCCC2)cc1	.	-0.5*	-7
O=C(N=Nc1c2ccccc2c2nc3no[nH]c3nc12)c1ccccc1O	-10	0.6*	-28
N#Cc1ccccc1OCC(=O)NCCc1ccccc1	3	89	8
Cc1cc(NC(=O)c2ccccc2)nc2c1c(=O)oc1ccccc12	2	.	-5
COC(=O)c1ccc(OC)c(I)c1	-22	99	-19
O=C(NCCC1=CCCCC1)C1CCCN(c2ccnc(-c3ccc(F)cc3)n2)C1 (stereo unspecified)	-9	.	.
N#CC(C#N)=NNc1ccc(F)cc1C(F)(F)F	-20	-0.7*	-9
CN(C)c1ccc(NC(=O)c2ccccc2Cl)c(C(=O)O)c1	-11	.	.
CCOc1cc(/C=C2/SC(=O)NC2=O)ccc1OCC(=O)O	.	86	-17
C=C(C)C1Cc2cc(/C=C/C(=O)O)c(O)cc2O1 (stereo unspecified)	-24	0.5*	9
CCS(=O)(=O)c1ncc(Cl)c(C(=O)N2CCN(c3cccc(Cl)c3)CC2)n1	-1	7.0*	.
CCCCc1cc(=O)oc2cc(C)cc(O)c12	-7	27	2
c1ccc(Nc2nc3ccccc3[nH]2)nc1	-14	0.9*	6
